Measured values taken from the supplement of paper PMC10849652.
The full data set covers some 8,800 targets. This sample favours those with a hit. About 0.5% of all pairs of compound and target were hits.

Columns and labels:
Assay in all cases: log2 fold change, soluble protein after heating vs DMSO (PISA); higher = thermal stabilisation; K562 lysate, 10 uM; active = over 0.2 and 3.5 SD of the protein, either way, in both replicates (recomputed)
[1] = compound: NCC(=O)Nc1ccc(-n2nc(C(F)(F)F)cc2-c2ccc3c(ccc4ccccc43)c2)cc1
How it was run: (§1)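 To prepare the extract, K562 pellets were dounce-homogenised in PBS pH 7.4 with 1 mM MgCl2, giving crude material at 1 mg/mL protein. This was treated with 10 μM compound for 30 min, then heated in aliquots for 3 min over 48°C-58°C before pooling and addition of NP-40 to 0.5% at 4°C. Centrifugation at 21,000xg for 90 min left soluble protein in the supernatant, which TMTpro 16plex LC-MS/MS quantified with equalised channel sums. Results are log-two fold changes in thermal stability compared with solvent controls, from duplicates.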

[2] = compound: O=C(CCCCCCC(=O)Nc1ccccc1)NO [vorinostat]
How it was run: as §1

[3] = compound: O=C(O)c1ccc2c(c1)nc(Nc1cccc(Cl)c1)c1ccncc12 [silmitasertib]
How it was run: as §1

[4] = compound: O=C1NC(=O)C(c2cnc3ccccn23)=C1c1cn2c3c(cc(F)cc13)CN(C(=O)N1CCCCC1)CC2
How it was run: as §1

[5] = compound: c1cn2cc(-c3ccc4cn[nH]c4c3)nc(Nc3ccc(N4CCOCC4)cc3)c2n1 [entospletinib]
How it was run: as §1

Measured: log2 fold change

DHFR (UniProt P00374)
inactive: [1] -0.045 | [2] -0.214 | [3] 0.133 | [4] 0 | [5] 0.002

CHEK2 (UniProt O96017)
UniProt O96017, sequence (O96017 whole entry, looked up): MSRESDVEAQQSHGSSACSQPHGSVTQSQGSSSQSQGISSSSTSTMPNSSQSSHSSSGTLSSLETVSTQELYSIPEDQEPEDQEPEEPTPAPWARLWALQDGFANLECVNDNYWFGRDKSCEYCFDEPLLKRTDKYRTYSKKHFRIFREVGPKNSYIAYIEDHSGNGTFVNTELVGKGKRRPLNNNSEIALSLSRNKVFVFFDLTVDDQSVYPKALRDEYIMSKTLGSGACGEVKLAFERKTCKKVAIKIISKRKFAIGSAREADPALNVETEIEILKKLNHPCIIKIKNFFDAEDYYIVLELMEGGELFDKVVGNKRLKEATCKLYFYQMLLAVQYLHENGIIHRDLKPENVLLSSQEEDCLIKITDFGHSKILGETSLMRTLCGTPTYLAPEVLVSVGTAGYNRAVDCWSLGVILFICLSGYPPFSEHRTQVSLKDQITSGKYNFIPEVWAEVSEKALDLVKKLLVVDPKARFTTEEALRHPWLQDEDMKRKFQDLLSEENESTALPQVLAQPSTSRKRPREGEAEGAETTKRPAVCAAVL
inactive: [1] -0.021 | [2] -0.128 | [3] 0.04 | [4] -0.006 | [5] -0.033

CTNNBL1 (UniProt Q8WYA6)
UniProt Q8WYA6, sequence (Q8WYA6 whole entry, looked up): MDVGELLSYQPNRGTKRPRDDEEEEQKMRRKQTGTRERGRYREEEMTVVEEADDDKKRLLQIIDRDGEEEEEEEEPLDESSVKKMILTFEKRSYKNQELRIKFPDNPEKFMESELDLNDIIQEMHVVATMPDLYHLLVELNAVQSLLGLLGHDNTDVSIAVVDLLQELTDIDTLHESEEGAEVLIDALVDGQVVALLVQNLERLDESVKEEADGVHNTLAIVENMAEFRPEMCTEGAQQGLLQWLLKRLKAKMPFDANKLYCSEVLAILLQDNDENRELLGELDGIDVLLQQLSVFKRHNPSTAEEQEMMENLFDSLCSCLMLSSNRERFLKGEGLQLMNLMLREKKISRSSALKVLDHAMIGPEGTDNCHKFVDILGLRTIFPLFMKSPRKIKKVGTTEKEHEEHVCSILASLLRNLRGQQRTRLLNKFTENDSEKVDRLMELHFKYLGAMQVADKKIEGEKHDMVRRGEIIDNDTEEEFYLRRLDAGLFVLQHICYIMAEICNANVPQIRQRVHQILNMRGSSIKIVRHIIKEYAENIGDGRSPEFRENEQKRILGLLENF
inactive: [1] -0.026 | [2] -0.046 | [3] -0.044 | [4] -0.025 | [5] -0.011

CUEDC2 (UniProt Q9H467)
UniProt Q9H467, sequence (Q9H467 whole entry, looked up): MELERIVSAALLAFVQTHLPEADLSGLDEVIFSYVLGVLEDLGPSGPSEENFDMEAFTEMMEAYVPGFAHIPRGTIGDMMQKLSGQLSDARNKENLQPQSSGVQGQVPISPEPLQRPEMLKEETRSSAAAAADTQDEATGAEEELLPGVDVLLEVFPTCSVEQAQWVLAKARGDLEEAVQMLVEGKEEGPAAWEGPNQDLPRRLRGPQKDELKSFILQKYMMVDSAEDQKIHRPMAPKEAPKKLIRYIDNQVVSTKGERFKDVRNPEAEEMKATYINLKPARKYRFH
inactive: [1] -0.01 | [2] 0.151 | [3] -0.012 | [4] 0.003 | [5] 0.066

CORO1A (UniProt P31146)
inactive: [1] 0.094 | [3] -0.003 | [4] 0.025 | [5] 0.116
active: [2] -0.412

DNAJC3 (UniProt Q13217)
inactive: [1] -0.029 | [2] 0.064 | [3] 0.017 | [4] 0.033 | [5] 0

DHRS11 (UniProt Q6UWP2)
UniProt Q6UWP2, sequence (Q6UWP2 whole entry, looked up): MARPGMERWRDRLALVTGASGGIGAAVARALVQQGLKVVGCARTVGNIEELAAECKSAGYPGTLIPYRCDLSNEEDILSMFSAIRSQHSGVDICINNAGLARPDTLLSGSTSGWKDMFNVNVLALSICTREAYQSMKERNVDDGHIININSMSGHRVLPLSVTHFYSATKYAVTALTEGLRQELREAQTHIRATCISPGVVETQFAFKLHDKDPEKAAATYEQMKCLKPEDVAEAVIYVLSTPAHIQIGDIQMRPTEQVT
active: [2] -0.255
inactive: [1] -0.006 | [3] -0.014 | [4] 0.02 | [5] -0.011

COL12A1 (UniProt Q99715)
UniProt Q99715, sequence (Q99715 whole entry, looked up): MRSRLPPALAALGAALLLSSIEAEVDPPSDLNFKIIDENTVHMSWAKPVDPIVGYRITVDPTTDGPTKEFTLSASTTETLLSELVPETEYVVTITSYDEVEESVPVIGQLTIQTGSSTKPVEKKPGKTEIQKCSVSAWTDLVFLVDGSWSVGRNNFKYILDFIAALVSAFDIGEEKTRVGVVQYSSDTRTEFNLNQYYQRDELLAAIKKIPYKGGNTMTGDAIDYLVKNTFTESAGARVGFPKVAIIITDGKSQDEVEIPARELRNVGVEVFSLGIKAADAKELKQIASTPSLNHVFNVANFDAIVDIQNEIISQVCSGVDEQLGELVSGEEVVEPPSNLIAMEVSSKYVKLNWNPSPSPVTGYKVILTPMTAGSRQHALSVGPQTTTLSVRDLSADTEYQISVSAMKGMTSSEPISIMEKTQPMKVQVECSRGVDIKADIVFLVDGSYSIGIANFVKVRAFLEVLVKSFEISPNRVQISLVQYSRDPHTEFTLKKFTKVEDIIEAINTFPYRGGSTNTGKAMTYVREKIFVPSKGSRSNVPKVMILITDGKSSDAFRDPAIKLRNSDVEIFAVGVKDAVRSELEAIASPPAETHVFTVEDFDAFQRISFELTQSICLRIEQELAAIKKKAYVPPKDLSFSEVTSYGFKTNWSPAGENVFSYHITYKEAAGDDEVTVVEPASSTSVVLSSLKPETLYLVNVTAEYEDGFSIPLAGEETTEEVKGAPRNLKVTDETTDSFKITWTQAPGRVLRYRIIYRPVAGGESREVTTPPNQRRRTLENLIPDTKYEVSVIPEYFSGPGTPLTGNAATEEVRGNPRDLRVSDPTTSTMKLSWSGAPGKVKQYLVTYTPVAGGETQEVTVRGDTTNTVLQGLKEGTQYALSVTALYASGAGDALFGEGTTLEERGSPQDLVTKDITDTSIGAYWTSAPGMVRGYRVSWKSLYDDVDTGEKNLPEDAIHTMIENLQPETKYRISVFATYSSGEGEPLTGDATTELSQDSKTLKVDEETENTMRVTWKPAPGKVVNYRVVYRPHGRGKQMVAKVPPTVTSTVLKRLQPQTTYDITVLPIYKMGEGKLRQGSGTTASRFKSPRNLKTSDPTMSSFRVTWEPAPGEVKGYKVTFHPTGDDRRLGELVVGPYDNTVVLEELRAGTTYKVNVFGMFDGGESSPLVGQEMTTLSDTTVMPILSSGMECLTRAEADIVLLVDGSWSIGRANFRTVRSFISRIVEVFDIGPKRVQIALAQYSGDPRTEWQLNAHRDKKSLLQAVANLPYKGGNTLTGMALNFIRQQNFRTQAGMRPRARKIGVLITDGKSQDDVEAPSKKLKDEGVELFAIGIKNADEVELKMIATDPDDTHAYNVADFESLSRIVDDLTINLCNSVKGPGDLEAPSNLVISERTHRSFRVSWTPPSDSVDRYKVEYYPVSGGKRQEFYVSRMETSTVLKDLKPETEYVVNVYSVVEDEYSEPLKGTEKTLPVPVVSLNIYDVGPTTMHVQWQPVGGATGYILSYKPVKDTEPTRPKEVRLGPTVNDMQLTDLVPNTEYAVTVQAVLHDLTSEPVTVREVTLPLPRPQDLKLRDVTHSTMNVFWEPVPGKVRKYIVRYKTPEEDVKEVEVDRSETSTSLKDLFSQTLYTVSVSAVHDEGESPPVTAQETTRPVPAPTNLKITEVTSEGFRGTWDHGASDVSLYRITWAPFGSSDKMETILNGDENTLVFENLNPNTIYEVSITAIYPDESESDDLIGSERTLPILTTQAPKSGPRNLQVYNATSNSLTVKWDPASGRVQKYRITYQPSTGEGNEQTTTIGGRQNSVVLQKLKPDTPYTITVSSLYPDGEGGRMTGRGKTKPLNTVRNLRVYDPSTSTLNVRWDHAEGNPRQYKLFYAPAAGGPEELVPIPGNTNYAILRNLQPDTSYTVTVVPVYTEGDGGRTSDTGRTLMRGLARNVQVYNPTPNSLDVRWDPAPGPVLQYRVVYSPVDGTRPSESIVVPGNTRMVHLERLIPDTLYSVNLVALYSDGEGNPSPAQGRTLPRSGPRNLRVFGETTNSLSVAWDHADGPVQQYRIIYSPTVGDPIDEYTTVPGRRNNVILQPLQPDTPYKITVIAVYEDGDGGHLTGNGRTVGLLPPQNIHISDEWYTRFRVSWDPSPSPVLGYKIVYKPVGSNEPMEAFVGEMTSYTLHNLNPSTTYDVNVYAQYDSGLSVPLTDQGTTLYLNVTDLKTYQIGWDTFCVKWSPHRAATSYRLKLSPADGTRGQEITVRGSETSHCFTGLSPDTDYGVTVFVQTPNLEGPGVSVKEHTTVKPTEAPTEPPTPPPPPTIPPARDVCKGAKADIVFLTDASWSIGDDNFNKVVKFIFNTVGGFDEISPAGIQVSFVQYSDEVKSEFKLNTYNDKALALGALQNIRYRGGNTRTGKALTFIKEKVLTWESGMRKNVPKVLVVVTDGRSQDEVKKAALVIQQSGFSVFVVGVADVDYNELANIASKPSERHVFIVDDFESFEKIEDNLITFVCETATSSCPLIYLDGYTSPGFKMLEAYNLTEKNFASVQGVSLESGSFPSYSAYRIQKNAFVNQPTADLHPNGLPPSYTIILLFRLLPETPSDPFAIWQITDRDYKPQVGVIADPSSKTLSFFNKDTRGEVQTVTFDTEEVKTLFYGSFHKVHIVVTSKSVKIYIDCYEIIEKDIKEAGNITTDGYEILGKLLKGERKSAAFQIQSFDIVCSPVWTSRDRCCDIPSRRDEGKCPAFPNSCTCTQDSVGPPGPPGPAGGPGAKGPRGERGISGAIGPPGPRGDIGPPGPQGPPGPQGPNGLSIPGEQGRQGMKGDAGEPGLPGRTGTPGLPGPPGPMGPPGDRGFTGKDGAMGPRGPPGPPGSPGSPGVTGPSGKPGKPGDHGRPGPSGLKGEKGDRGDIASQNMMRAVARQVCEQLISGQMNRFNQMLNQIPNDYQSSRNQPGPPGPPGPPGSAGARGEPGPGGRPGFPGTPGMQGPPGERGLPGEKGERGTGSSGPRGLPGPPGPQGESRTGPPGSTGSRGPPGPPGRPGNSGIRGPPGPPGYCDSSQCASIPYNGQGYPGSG
inactive: [1] 0.29 | [2] 0.037 | [3] -0.079 | [4] 0.908 | [5] -0.036

CIB1 (UniProt Q99828)
UniProt Q99828, sequence (Q99828 whole entry, looked up): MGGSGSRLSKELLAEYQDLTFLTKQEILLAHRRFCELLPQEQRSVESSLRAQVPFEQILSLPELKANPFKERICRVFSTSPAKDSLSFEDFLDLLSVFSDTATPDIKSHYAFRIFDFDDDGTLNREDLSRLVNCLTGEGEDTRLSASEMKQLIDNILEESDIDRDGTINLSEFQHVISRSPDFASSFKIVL
inactive: [1] -0.027 | [2] 0.049 | [3] -0.006 | [4] -0.037 | [5] -0.091
